In the supplement of paper PMC11732987, “Enantioselective OTUD7B fragment discovery through chemoproteomics screening and high-throughput optimisation” (Communications Chemistry, 2025):

Tests used:
Assay in all cases: log2 ratio of Biotin-Ahx-Ub-VS probe labelling (fragment/DMSO); higher = less target engagement (more negative = stronger competition), active = hit call of the paper (q ≤ 0.05, log2 ratio ≤ -1)
Conditions in all cases: compound concentration: 200 uM; treatment time: 3 h
OTUD6B = target: T1, OTUD6B (UniProt Q8N6M0)
T1 sequence (whole entry): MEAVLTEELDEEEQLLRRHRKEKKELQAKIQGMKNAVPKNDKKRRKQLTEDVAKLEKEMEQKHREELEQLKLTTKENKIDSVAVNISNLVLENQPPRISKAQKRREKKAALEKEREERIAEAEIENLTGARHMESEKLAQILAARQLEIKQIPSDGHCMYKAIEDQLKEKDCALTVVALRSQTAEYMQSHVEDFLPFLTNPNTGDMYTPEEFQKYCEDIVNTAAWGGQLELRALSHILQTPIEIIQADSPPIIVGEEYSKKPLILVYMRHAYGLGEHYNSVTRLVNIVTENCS
Method in brief: (§1)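 HEK293T lysate (495 µg per sample, in Tris/CHAPS/IGEPAL buffer with protease inhibitors) was exposed in triplicate for 3 h to fragment at 200 µM or to vehicle, then to Biotin-Ahx-Ub-VS at 0.5 µM final for 1 h. Labelled DUBs were enriched on NeutrAvidin, digested with LysC and trypsin, and analysed by diaPASEF LC-MS/MS. Spectronaut label-free quantities were normalised to the global median, and values are average log2 ratios of fragment over vehicle from an unpaired t-test. Only proteins with ≥2 unique peptides were used.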

OTUD7B = target: T2, OTUD7B (UniProt Q6GQQ9)
T2 sequence (whole entry): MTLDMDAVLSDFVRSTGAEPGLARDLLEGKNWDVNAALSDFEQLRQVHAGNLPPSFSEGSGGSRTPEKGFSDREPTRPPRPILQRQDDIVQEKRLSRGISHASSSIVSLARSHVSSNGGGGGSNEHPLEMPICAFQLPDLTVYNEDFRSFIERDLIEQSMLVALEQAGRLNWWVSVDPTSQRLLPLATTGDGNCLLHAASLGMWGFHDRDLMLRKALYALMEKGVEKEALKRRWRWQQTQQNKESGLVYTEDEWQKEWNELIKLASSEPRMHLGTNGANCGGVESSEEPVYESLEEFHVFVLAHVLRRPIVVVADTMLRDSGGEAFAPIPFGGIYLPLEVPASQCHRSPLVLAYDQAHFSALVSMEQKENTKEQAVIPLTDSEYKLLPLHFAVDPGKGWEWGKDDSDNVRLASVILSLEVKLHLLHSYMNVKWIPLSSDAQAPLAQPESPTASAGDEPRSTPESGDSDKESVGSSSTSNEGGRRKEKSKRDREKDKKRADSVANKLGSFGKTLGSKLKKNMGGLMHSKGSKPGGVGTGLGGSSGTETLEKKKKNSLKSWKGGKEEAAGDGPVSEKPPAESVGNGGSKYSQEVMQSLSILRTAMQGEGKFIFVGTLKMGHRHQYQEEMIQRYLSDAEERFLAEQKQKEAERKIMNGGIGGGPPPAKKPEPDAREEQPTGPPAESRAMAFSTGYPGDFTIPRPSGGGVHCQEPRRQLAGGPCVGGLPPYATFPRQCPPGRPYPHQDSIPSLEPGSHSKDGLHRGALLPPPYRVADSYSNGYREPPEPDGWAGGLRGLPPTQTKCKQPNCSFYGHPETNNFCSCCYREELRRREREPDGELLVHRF
Method in brief: as §1

PRPF8 = PRPF8 (UniProt Q6P2Q9)
Method in brief: as §1

PSMD7 = target: T3, PSMD7 (UniProt P51665)
T3 sequence (whole entry): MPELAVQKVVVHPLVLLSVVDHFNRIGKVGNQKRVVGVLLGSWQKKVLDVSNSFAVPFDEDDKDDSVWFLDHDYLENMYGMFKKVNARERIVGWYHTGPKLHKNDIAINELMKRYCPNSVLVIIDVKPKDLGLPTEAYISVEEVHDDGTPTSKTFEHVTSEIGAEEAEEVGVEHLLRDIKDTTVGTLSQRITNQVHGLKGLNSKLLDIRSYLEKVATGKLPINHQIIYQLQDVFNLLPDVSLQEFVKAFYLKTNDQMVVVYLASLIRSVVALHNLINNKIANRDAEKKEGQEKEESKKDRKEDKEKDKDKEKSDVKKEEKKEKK
Method in brief: as §1

UCHL1 = UCHL1 (UniProt P09936)
Chain of UCHL1 (P09936 whole entry, looked up): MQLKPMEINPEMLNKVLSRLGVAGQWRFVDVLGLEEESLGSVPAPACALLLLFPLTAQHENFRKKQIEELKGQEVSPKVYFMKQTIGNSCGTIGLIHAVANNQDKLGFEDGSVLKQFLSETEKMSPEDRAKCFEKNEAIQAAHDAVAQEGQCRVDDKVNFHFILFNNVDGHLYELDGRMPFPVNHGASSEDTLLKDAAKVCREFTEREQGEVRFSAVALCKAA
Method in brief: as §1

UCHL3 = target: T4, UCHL3 (UniProt P15374)
T4 sequence (whole entry): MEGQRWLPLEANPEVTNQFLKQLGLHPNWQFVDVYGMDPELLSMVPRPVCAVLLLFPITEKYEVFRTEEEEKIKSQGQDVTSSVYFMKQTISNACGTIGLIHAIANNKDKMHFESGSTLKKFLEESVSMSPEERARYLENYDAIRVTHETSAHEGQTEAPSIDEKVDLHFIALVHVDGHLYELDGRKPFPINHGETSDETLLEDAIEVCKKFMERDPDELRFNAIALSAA
Method in brief: as §1

UCHL5 = target: T5, UCHL5 (UniProt Q9Y5K5)
T5 sequence (whole entry): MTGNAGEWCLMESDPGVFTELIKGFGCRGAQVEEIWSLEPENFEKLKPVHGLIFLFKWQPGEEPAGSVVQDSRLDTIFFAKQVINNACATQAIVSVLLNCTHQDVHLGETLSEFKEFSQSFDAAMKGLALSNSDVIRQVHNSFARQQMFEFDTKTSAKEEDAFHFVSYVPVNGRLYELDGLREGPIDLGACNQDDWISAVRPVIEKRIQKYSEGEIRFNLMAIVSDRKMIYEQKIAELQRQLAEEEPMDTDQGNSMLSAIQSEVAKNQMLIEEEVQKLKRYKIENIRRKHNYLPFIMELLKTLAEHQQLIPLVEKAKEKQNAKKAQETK
Method in brief: as §1

USP10 = USP10 (UniProt Q14694)
Chain of USP10 (Q14694 whole entry): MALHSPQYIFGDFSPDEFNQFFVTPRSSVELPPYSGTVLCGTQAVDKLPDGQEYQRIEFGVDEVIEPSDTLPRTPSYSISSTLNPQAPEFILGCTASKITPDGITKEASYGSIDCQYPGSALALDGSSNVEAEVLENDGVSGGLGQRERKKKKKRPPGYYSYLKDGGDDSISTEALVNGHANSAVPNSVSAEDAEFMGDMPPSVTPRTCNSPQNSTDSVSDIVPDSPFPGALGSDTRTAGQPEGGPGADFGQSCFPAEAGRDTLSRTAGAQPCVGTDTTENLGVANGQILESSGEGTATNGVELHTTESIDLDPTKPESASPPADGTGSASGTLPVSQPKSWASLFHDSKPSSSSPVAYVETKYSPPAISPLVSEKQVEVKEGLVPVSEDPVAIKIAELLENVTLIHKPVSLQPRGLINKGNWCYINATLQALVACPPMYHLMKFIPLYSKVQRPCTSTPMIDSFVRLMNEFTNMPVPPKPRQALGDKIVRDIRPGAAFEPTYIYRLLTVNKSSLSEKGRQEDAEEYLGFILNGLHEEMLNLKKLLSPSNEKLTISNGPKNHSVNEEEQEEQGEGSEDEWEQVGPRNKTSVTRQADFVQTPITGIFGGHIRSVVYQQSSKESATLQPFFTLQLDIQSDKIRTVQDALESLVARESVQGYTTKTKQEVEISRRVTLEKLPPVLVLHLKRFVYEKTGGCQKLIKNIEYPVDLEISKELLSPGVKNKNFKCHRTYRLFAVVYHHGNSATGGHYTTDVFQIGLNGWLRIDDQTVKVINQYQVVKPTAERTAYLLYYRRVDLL
Method in brief: as §1

USP15 = target: T6, USP15 (UniProt Q9Y4E8)
T6 sequence (whole entry): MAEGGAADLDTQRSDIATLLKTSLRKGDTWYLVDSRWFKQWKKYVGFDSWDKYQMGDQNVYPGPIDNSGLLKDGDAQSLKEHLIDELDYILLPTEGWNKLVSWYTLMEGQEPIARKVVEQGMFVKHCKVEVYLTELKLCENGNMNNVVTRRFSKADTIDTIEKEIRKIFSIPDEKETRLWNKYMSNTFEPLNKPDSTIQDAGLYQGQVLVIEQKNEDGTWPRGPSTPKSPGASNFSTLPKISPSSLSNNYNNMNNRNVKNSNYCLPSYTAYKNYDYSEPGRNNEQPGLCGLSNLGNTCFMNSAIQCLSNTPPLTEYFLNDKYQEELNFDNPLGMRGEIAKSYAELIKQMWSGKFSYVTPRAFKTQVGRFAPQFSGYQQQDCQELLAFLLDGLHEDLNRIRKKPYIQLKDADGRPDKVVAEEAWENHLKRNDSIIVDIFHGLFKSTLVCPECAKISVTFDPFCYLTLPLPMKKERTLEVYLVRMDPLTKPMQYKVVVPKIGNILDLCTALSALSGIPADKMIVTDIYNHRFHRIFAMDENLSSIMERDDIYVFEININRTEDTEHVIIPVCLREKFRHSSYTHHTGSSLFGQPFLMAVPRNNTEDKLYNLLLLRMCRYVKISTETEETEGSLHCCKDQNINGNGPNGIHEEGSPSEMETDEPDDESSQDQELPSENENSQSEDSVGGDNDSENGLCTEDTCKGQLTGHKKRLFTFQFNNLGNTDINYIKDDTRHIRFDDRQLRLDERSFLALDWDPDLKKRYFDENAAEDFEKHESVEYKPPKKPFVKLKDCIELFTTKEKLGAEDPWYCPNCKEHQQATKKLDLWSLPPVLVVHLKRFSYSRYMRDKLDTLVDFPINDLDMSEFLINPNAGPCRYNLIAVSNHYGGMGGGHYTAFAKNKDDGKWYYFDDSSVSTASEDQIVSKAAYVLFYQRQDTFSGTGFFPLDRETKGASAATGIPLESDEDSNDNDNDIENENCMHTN
Method in brief: as §1

USP16 = USP16 (UniProt Q9Y5T5)
Chain of USP16 (Q9Y5T5 whole entry, looked up): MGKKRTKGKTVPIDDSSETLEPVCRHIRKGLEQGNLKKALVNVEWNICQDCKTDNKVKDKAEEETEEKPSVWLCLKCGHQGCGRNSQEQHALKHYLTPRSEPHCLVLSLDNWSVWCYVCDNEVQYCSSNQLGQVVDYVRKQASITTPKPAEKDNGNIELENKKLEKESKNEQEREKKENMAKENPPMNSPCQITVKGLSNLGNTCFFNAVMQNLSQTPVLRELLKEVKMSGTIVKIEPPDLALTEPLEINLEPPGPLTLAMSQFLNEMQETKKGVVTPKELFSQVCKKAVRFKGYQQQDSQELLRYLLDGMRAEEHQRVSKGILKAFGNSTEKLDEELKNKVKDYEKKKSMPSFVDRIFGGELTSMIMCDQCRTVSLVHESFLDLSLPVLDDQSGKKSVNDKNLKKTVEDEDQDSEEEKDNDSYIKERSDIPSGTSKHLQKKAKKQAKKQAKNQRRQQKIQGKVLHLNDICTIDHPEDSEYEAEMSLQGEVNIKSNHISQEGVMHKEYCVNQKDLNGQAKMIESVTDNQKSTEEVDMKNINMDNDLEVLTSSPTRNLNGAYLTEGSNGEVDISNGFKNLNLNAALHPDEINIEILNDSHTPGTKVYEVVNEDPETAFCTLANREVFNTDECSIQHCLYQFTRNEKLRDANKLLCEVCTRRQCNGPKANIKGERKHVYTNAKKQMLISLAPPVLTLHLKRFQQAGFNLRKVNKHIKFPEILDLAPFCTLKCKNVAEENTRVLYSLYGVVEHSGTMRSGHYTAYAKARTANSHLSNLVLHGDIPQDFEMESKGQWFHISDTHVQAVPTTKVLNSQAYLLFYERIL
Method in brief: as §1

Measured: log2 ratio of Biotin-Ahx-Ub-VS probe labelling

NC(=O)C1CCCCN1C(=O)CCl (stereo not given)
active: OTUD7B -1.65 | UCHL1 -1.52
inactive: OTUD6B -0.175 | PRPF8 -0.153 | PSMD7 -0.146 | UCHL3 0.215 | UCHL5 -0.42 | USP10 -0.0331 | USP15 -0.0982 | USP16 0.0843
